# Source: PubChem BioAssay
# Pf Dd2 inh – inhibitors of Plasmodium falciparum Dd2 growth | P. falciparum Dd2 growth, SYBR Green, 72 h; active compounds read low | activity change, % at 10 µM | 2.3% of 94,000 active | AID 1159554; in the data active = activity change below about -80%; inconclusive = no clear call, values can overlap the other calls
# C diff HTS – blocks growth of Clostridium difficile. Clostridium difficile clinical isolate growth, OD600, 24 h; active compounds read low. growth activity, negative = inhibition, % at 16 µg/mL (by protocol). 0.25% of 86,000 active. AID 1259249;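 active = mean growth activity at or below -80% and every replicate also at or below -80%; inconclusive = mean at or below -80% but some replicate above -80%; inactive = mean growth activity above -80%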;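 note: 0% = DMSO wells and -100% = levofloxacin 16 µg/mL wells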
# T cruzi growth-1 – inhibitors of T. cruzi proliferation. inhibition, % at 8.34 µM. T. cruzi beta-gal in NIH3T3, GalScreen luminescence, 90 h. 5.9% of 77,000 active. AID 624255;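 active = mean inhibition above about 93%, with at least 55% of replicates each passing it, limit read from the data, passing the limit was not always enough; inconclusive = only one of those two conditions holds; inactive = neither condition holds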
# T cruzi growth-2 – inhibitors of T. cruzi proliferation; shares compounds with T cruzi growth-1; T. cruzi beta-gal in NIH3T3, GalScreen luminescence, 90 h; inhibition, % at 8.35 µM; 72% of 5,600 active;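 active = mean replicate inhibition above about 95% and at least 55% of replicates individually reaching it, limit read from the data; inconclusive = only one of the two criteria is met; inactive = neither criterion is met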
# T cruzi growth-3 – inhibitors of T. cruzi proliferation; T. cruzi beta-gal in NIH3T3, GalScreen luminescence, 90 h; shares compounds with T cruzi growth-1; inhibition, % at 2.09 µM; 21% of 5,600 active; AID 651740;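 active = mean inhibition above about 95%, with at least 55% of replicates also reaching it, limit read from the data; inconclusive = meets just one of the two conditions; inactive = meets neither condition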;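 note: plate controls were neutral control median for no effect and positive control median for full effect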
# 3T3 cytotox – NIH/3T3 (mouse) viability loss; shares compounds with T cruzi growth-1; NIH/3T3 viability, CellTiter-Glo ATP luminescence, 90 h; cytotoxicity (signal decrease), % at 8.35 µM; 14% of 5,600 active;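 active = mean signal decrease across replicates above about 35% based on untreated-well scatter, with enough replicates individually passing, limit read from the data; inconclusive = no rule stated though some were filed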;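 note: 0% = median of neutral control wells and 100% = median of positive control wells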
# NIH3T3 tox 2 – kills mouse NIH/3T3 fibroblasts; NIH/3T3 viability, CellTiter-Glo ATP luminescence, 90 h; inhibition, % at 24.9 µM; 56% of 5,600 active; AID 651744; shares compounds with T cruzi growth-1;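 active = mean loss of cell viability signal at or above a set limit, and enough replicates individually reaching it; inconclusive = meets only the mean limit or only the replicate share; inactive = meets neither condition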;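 note: 0% = median of neutral control wells and 100% = median of positive control wells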
# * marks the source's active call; other numbers are inactive results; ? = inconclusive; . = not tested or not shown. Hits are enriched below; roughly 6.8% of the tested compounds scored in any of these assays.
SMILES,Pf Dd2 inh,C diff HTS,T cruzi growth-1,T cruzi growth-2,T cruzi growth-3,3T3 cytotox,NIH3T3 tox 2
O=C(c1ccccn1)N1CC[C@@H]2[C@H](CO)Nc3ccc(-c4ccccc4F)cc3[C@@H]21,-5,-18,84,.,.,.,.
COc1ccccc1NC(=O)N1CCCCN2[C@H](CO)[C@@H](c3ccc(-c4cccc(F)c4)cc3)[C@@H]2C1,-50,15,111,.,.,.,.
Cc1ccc(-c2ccc3c(c2)O[C@@H](CN(C)S(C)(=O)=O)[C@H](C)CN([C@H](C)CO)S3(=O)=O)cc1,-44,-4,102*,4,-31,20,72*
O=C(C[C@@H]1C[C@H]2c3cc(NC(=O)Nc4ccccc4)ccc3O[C@H]2[C@@H](CO)O1)NCc1ccccn1,6,-2,-1,.,.,.,.
COc1ccc(NC(=O)Nc2ccc3c(c2)[C@H]2C[C@H](CC(=O)NCCc4ccccc4)O[C@@H](CO)[C@H]2O3)cc1,-58,14,148*,105*,56,-12,-3
CCC(=O)N1CC[C@@H]2[C@@H](CO)Nc3ccc(C#Cc4ccccc4)cc3[C@@H]21,2,9,76,.,.,.,.
C[C@@H]1CCCCO[C@@H](CN(C)C(=O)Nc2ccccc2)[C@@H](C)CN([C@H](C)CO)C(=O)c2cc(NS(=O)(=O)c3ccc(Cl)cc3)ccc2O1,-7,1,48,.,.,.,.
OC[C@H]1[C@@H](c2ccc(Br)cc2)[C@@H]2CN(Cc3ccccn3)CCCCN12,15,1,52,.,.,.,.
C[C@H]1CCCCO[C@H](CN(C)Cc2ccc(Cl)c(Cl)c2)[C@@H](C)CN([C@@H](C)CO)C(=O)c2cc(NC(=O)Nc3ccc4c(c3)OCO4)ccc2O1,-56,3,68,.,.,.,.
C[C@@H]1CN([C@@H](C)CO)C(=O)c2cc(NC(=O)Nc3ccc(C(F)(F)F)cc3)ccc2O[C@@H](C)CCCCO[C@H]1CN(C)C(=O)Cc1ccccc1,-7,3,75,.,.,.,.
CN1CCN(C(=O)C[C@H]2CC[C@@H]3[C@H](COC[C@@H](O)CN3S(=O)(=O)c3cccc(Cl)c3)O2)CC1,1,.,-24,.,.,.,.
CC(C)CC#Cc1ccc2c(c1)O[C@H](CN(C)C(=O)c1ccccc1)[C@@H](C)CN([C@H](C)CO)S2(=O)=O,-57,19,.,.,.,.,.
O=C(C[C@@H]1C[C@H]2c3cc(NC(=O)Nc4ccc(C(F)(F)F)cc4)ccc3O[C@H]2[C@H](CO)O1)NCc1cc(F)ccc1F,-76,31,73,.,.,.,.
CCCNC(=O)Nc1ccc2c(c1)C(=O)N(C)C[C@H](OC)[C@@H](C)CN(C(=O)C1CCCCC1)[C@@H](C)CO2,2,0,-9,.,.,.,.
C[C@@H]1CN([C@@H](C)CO)C(=O)c2cc(NC(=O)NC3CCCCC3)ccc2O[C@@H](C)CCCCO[C@H]1CN(C)S(=O)(=O)c1ccc(F)cc1,-55,13,?,49,8,6,4
COc1cccc(-c2ccc([C@H]3[C@@H](CO)N4CCCCN(Cc5cncnc5)C[C@H]34)cc2)c1,4,-10,99*,108*,65,27,45*
C[C@@H]1CCCCO[C@H](CN(C)S(=O)(=O)c2ccc(F)cc2)[C@@H](C)CN([C@@H](C)CO)C(=O)c2cc(NC(=O)Nc3ccc(F)cc3)ccc2O1,-66,-6,100*,108*,46,10,51*
CC(C)NC(=O)Nc1ccc2c(c1)CC(=O)N([C@H](C)CO)C[C@@H](C)[C@@H](CN(C)C(=O)NC(C)C)O2,21,1,0,.,.,.,.
COc1ccc2c3c(n(C)c2c1)[C@@H](CO)N(C(=O)NC(C)C)CC31CN(CC2CCOCC2)C1,33,-5,.,.,.,.,.
O=C(C[C@H]1C=C[C@@H](NC(=O)C2CC2)[C@@H](CO)O1)Nc1nccs1,-18,.,121*,78,11,-15,-1
C[C@H](CO)N1C[C@H](C)[C@H](CN(C)Cc2ccc(Oc3ccccc3)cc2)Oc2ccc(NC(=O)Nc3ccc(F)cc3)cc2C1=O,-13,72,109*,98*,62,24,104*
CN(C)C(=O)c1cccc(-c2ccc([C@@H]3[C@H](CO)N4CCCCN(Cc5cccnc5)C[C@@H]34)cc2)c1,-5,-5,13,.,.,.,.
COc1ccc(-c2ccccc2[C@@H]2[C@@H](CO)N(C(=O)C3CC3)[C@H]2C#N)cc1,11,3,.,.,.,.,.
Cc1ccc(S(=O)(=O)N(C)C[C@H]2OCCCC[C@@H](C)Oc3ccc(NS(=O)(=O)c4ccc(Cl)cc4)cc3C(=O)N([C@@H](C)CO)C[C@H]2C)cc1,-49,8,?,103*,116*,-34,-16
